# Shown are actives, neighbours in structure and some others; about 2.1% of the full set was active somewhere.
# Abeta yeast res = A-beta toxicity reversal in yeast; Potency, µM (highest dose often 46.1 µM), actives largely listed as activators; 410,000 compounds, 0.063% hits; AID 1347071; yeast expressing A-beta42, growth rescue, OD600, 48 h; response scale: 0% DMSO, 100% iron-clioquinol control; note: nearly all actives have a fitted effect of over 55% in size
#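 Yeast growth medium received pinned compounds, then yeast cells expressing toxic A-beta were added; plates incubated at 30 C for 48 hr. Growth read as absorbance at 600 nm, normalized to DMSO and equimolar FeCl3 plus clioquinol controls.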
# TDP-43 yeast inh = TDP-43 toxicity inhibition in yeast | TDP-43 expressing yeast growth rescue, BacTiter-Glo, 24 h | Potency, µM (top dose mostly 46.1 µM), for inactives: top-dose growth rescue (activation), actives largely listed as activators | 410,000 compounds, 1.8% hits | AID 652104; note: % of control where 0% means no effect; nearly all actives have a fitted effect of over 50% in size
#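 Yeast expressing TDP-43 (pregrown in raffinose, seeded at OD600=0.02 in galactose medium) exposed to compounds 24 hr at 30 deg C. Growth read by BacTiter-Glo luminescence; rescue of toxicity appears as increased signal.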
# aSyn yeast inh = rescues yeast growth from alpha-synuclein toxicity; AID 652106; Potency, µM (titrated, usually from 46.1 µM), for inactives: at the top dose growth rescue (activation), usual class: activators; Yeast expressing alpha-synuclein, growth rescue, BacTiter-Glo, 24 h; 370,000 compounds, 0.14% hits; note: % of control where 0% means no effect; nearly all actives have a fitted effect of over 65% in size
#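 Rescue of yeast growth: cells expressing toxic alpha-synuclein, induced in galactose at OD600 0.02, incubated with compound 24 h at 30 C. ATP luminescence quantified growth; inhibitors of toxicity appear as activators.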
# FUS suppressor = FUS proteinopathy suppression in yeast | S. cerevisiae FUS-expressing, growth rescue, OD600, 24 h | Potency, µM (titrated, usually from 76.6 µM), hits mostly activators | 390,000 compounds, 0.24% hits | AID 1347120;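 note: plate controls were DMSO vehicle for no effect and reference control for full effect; nearly all actives have a fitted effect of over 55% in size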
#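 Quantitative HTS measuring growth restoration of FUS-toxic yeast. Galactose-induced cells (OD 0.005) were exposed 24hr at 30C to compounds at several concentrations, then absorbance at 600 nm was recorded.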
# Numbers without * were called inactive; i = inactive; u = inconclusive; x = no result shown; ! = not confirmed by another sample; [ ] = another dose, or the depositor's remark. Calls come from the whole dose curve; as a rule, active = well fitted curve in the direction sought with a large enough effect; inconclusive = small, poorly fitted or top-dose-only effect, or another doubt; inactive = no such curve, though single readings can be large; an effect the other way counts as inactive or inconclusive. Potency is the fitted concentration of half-maximal effect.
SMILES,Abeta yeast res,TDP-43 yeast inh,aSyn yeast inh,FUS suppressor
O=C1CC(c2ccccc2)Oc2ccccc21 (stereo unspecified),i,14µM*,-1%,i
Oc1ccc(N=Cc2ccc(OCc3ccccc3)cc2)cc1,i,25µM*,2%,i
N/C(=N\OC(=O)CC1CCCCC1)c1ccccn1,i,16µM*,4%,i
O=c1oc2ccccc2c(O)c1Sc1ccc(Cl)cc1,i,-1%,2%,i
COc1ccc(CNCc2cccc(OC)c2OC)cc1Br,i,-4%,-3%,i
CCC(Oc1ccc(C)cc1)C(=O)Nc1ccc(S(=O)(=O)Nc2nccs2)cc1 (stereo unspecified),i,u,1%,i
O=C(Nc1ccc([N+](=O)[O-])cc1)C1COc2ccccc2O1 (stereo unspecified),8.9µM*,u,2%,i
Cc1ccccc1C(=O)Nc1nnc(-c2ccc(F)cc2)o1,22µM*,u,18µM*,i
COc1ccc(S(=O)(=O)NCc2cccnc2)cc1C(=O)NC1CCCCC1,i,18%,-1%,x
CN1CCN(S(=O)(=O)c2ccc3ccccc3c2)CC1,i,19%,4%,i
COc1ccc(OCC(=O)Nc2nc3c(s2)CCCC3)cc1,i,u,11%,i
NC(=S)NN=C1c2ccccc2-c2ccccc21,i,18µM*,10%,i
CCOCCCNc1ncnc2c1cnn2-c1ccc(C)c(C)c1,i,11µM*,x,i
CC(NC(=O)COc1ncnc2cc([N+](=O)[O-])ccc12)c1ccccc1 (stereo unspecified),i,6%,7%,i
CCOC(=O)N1CCN(C(=O)Cn2c(=O)sc3ccccc32)CC1,i,2%,-3%,i
CS(=O)(=O)c1nc(-c2ccc(F)cc2)cc(C(F)(F)F)n1,i,-3%[0.397 µM],8%,i
CC(=O)c1ccc(NC(=O)N2CCN(c3cccc(Cl)c3)CC2)cc1,i,13µM*,3%,i
O=C(Nc1cccs1)Nc1ccc(F)cc1F,i,14µM*!,-15%,i
CCOC(=O)c1ccc(N2CCN(c3cc(C)ccc3C)CC2)c(NC(=O)Nc2ccc(CC)cc2)c1,i,-3%,x,i
COc1ccc(-c2sc3ccc(N4CCOCC4)cc3c2C#CCO)cc1,i,14µM*,-10%,i
COc1cc(-c2nc(C)c(C(C)=O)n2O)ccc1OCC(=O)Nc1ccc(F)cc1,i,19%,-6%,i
CN(C)S(=O)(=O)Oc1cccc(C(=O)Nc2ccc(Cl)cc2)c1,i,22µM*,-19%,i
CCOC(=O)c1cnc(Nc2ccccc2)nc1C(F)(F)F,i,18µM*,0%,i
Cc1nc(Sc2ccccc2)c(C#N)c(C)c1[N+](=O)[O-],u,7.1µM*,1%,i
COc1ccc(C2=Nc3ccccc3N(C(=O)c3ccc(C(F)(F)F)cc3)C2C(=O)NCc2ccccc2)cc1 (stereo unspecified),i,-2%,9%,22µM*
SMILES,Abeta yeast res,TDP-43 yeast inh,aSyn yeast inh,FUS suppressor
COc1cc(C(=O)NCc2ccccc2)cc(Br)c1OC,i,4%,3%,i
COc1cc2cc(CNc3ccccc3)c(=O)n(CC(=O)Nc3cc(C)cc(C)c3)c2cc1OC,i,-3%,9%,25µM*
COc1ccc2c(c1)OC[C@H]1[C@H]2N2C(=O)c3cc(OC)ccc3NC(=O)[C@@]2(C)[C@H]1c1ccccc1,i,5µM*,20%,i
O=C(C1COc2ccccc2O1)N1CCN(c2nc3ccc(F)cc3s2)CC1 (stereo unspecified),u,20µM*,x,u
COc1cccc(OC)c1C(=O)NCc1ccco1,i,9%,4%,i
Fc1cccc(NCc2cccn2-c2nnc(N3CCOCC3)s2)c1,i,19%,22µM*,i
COc1ccc(C2=CC(=O)C[C@H](c3ccc(F)cc3)C2)c(OC)c1,i,22µM*,6%,u
CN(C(=O)C1CCCN(c2ncnc3c2nc2n3CCCCC2)C1)c1cccc(Cl)c1 (stereo unspecified),i,16µM*,0%,i
O=C(c1ccc(F)cc1F)N1CCCC(c2nc(-c3ccc(F)cc3)no2)C1 (stereo unspecified),i,-11%[1.82 µM],10%,i
O=C(c1cc(-c2ccc(O)cc2)on1)N1CCN(c2ccc(F)cc2)CC1,u,16µM*,15%,i
CCOc1ccccc1-c1nc(-c2ccc(C)nc2OC)no1,i,20µM*,9%,u
CCOC(=O)c1ccc(N=Cc2nc(-c3ccccc3)oc2OC(C)=O)cc1,i,16µM*,20%,i
C/C(=N/NS(=O)(=O)c1ccc(Cl)cc1)c1cccc(NC(=O)c2ccc(Cl)cc2Cl)c1,i,13µM*,6%,i
O=C(O)c1ccc2c(c1Nc1ccccc1)C(=O)c1ccccc1C2=O,i,-35%,13µM*,i
CCC(CC)c1nnc(NC(=O)c2c(C)nn(Cc3ccccc3Cl)c2C)s1,i,u,7%,8.9µM*
Cc1ccccc1C(=O)Nc1ccccc1C(=O)NCc1ccccc1,i,11µM*,-14%,i
CCc1ccc(S(=O)(=O)Nc2cccc(-c3ccc(OC)nn3)c2)s1,i,18µM*,x,u
Cn1c(=O)c([N+](=O)[O-])c(Cl)c2ccccc21,i,u,-76%,i
O=[N+]([O-])c1cc(C(F)(F)F)ccc1Oc1cccnc1[N+](=O)[O-],i,-7%[0.397 µM],-2%,i
CNc1c(NS(=O)(=O)c2ccc(F)cc2)c(=O)oc2ccccc12,i,-12%,-10%,i
O=C(NC(=S)Nc1ccccc1N1CCCC1)c1ccc(F)cc1,i,25µM*,-13%,x
CC1(C(=O)NCc2ccc(Cl)cc2)CCN1C(=O)Cc1cccc2ccccc12 (stereo unspecified),i,35µM*,u,i
CCOc1ccccc1NC(=O)c1ccccc1NC(=O)c1ccco1,i,15%,-4%,i
Cc1c(C(=O)N2CCC2)oc2ccc(Br)cc12,i,6%,-11%,i
CC(=O)c1ccc(NC(=O)c2ccc([N+](=O)[O-])o2)cc1,i,16µM*,-53%,i
SMILES,Abeta yeast res,TDP-43 yeast inh,aSyn yeast inh,FUS suppressor
O=C(Nc1ccccc1Oc1ccccc1)c1cnccn1,i,16%,-7%,i
COc1ccc([C@H]2CC(=O)C=C(c3cc(C)ccc3F)C2)cc1,u,20µM*,u,u
Cc1nc(COc2ccccc2Cl)sc1-c1ccnc(N)n1,i,11µM*,13%,i
CCOc1ccccc1NC(=O)COC(=O)CN(C)S(=O)(=O)c1ccc(C)cc1,i,23%,3%,i
CCOC(=O)/C=C1\SCC(=O)N1CC(=O)NCCc1ccc(F)cc1,i,-8%,-6%,i
O=C(CSc1nnnn1C1CCCCC1)Nc1nc2c(s1)CCCC2,i,13µM*,u,i
CC1(C)CN(c2ccc(Br)cc2)C(=O)[C@H]1CC(=O)Nc1ccccc1,i,18µM*,12%,i
CCn1c(SCC(=O)Nc2ccc(C(C)=O)cc2)nc2nc3c(cc2c1=O)CCCC3,i,-12%,-16%,i
